Among the data in PubChem BioAssay (EPA / NIEHS) are outcome and AC50 values, retold here.

By AC50 is commonly meant the concentration at which the activity in the assay is half-maximal.

Structures are written as SMILES. “And” between values parts separate entries of the source, which are not always exact repeats. Equal entries are not always repeated. Records with an inconclusive call do not appear. The source made the active and inactive calls. How the source made its calls, unless noted: active means hit-call score of the fitted dose curve at least 0.9, where 1 is the maximum; inconclusive means response in the unintended direction; inactive means score below 0.9.

In assay [1] the test system is Sodium/Iodide Symporter (NIS), SLC5A5 (gene 6528). The experiment in a line: CPHEA_Stoker_NIS_Inhibition_RAIU: CPHEA's Radioactive Iodide Uptake (RAIU) Assay for Sodium/Iodide Symporter (NIS) Inhibition, Stoker and Laws Labs (AID 2283841). An outline of the steps: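 hNIS-HEK293T-EPA cells incubated 2 h at room temperature with compound (0.001–100 uM, 0.5% DMSO) and 329 pM final 125I in HBSS/10 mM HEPES, pH 7.4. Intracellular 125I counted; normalised to DMSO maximal uptake, triplicate, three biological replicates.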

Assay [2] is described as follows: CEETOX_H295R_11DCORT_noMTC: CeeTox H295R High-throughput Steroidogenesis Assay for 11-Deoxycortisol (11DCORT), maximum tolerated concentration (MTC) filtered results only (AID 2283911; active means hit-call score of the fitted dose curve at least 0.9, where 1 is the maximum; inactive means score below 0.9). The following applies: actives raise or lower the signal. In short, it runs like this: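 HPLC-MS/MS read-out of 11-deoxycortisol after MTBE extraction of H295R medium. Cells: forskolin 10 uM pre-stimulation 48 h, chemical 48 h, 0.1% DMSO final. Bidirectional fit vs DMSO baseline; no MTC filtering.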

Assay [3] is described as follows: CEETOX_H295R_OHPREG_noMTC: CeeTox H295R High-throughput Steroidogenesis Assay for OH-Pregnenolone (OHPREG), maximum tolerated concentration (MTC) filtered results only (AID 2283912; active means hit-call score of the fitted dose curve at least 0.9, where 1 is the maximum; inactive means score below 0.9). The following applies: actives raise or lower the signal. An outline of the steps:
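H295R cells prestimulated 48 h with 10 uM forskolin, then exposed 48 h to compound (0.1% DMSO). 17alpha-hydroxypregnenolone in medium measured by MTBE extraction and HPLC-MS/MS; bidirectional fit vs DMSO, concentrations not MTT/MTC-filtered.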

Assay [4] can be described thus: CEETOX_H295R_OHPROG_noMTC: CeeTox H295R High-throughput Steroidogenesis Assay for OH-Progesterone (OHPROG), maximum tolerated concentration (MTC) filtered results only (AID 2283914; active means hit-call score of the fitted dose curve at least 0.9, where 1 is the maximum; inactive means score below 0.9). The following applies: actives raise or lower the signal. An outline of the steps: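 H295R cells prestimulated 48 h with 10 uM forskolin, then exposed 48 h to chemical (0.1% DMSO final). 17alpha-hydroxyprogesterone in medium quantified by HPLC-MS/MS after MTBE extraction; bidirectional fitting versus DMSO, concentrations not MTC-filtered.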

Assay [5] is described as follows: CEETOX_H295R_CORTISOL_noMTC: CeeTox H295R High-throughput Steroidogenesis Assay for Cortisol, maximum tolerated concentration (MTC) filtered results only (AID 2283916; active means hit-call score of the fitted dose curve at least 0.9, where 1 is the maximum; inactive means score below 0.9). The following applies: actives raise or lower the signal. In short, it runs like this: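 H295R human adrenal cells prestimulated 48 h with 10 uM forskolin, then exposed 48 h to chemical in 0.1% DMSO; cortisol in medium quantified by HPLC-MS/MS; bidirectional fit vs DMSO baseline, concentrations not MTT-filtered for MTC.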

Assay [6] can be described thus: CEETOX_H295R_CORTIC_noMTC: CeeTox H295R High-throughput Steroidogenesis Assay for Corticosterone (CORTIC), maximum tolerated concentration (MTC) filtered results only (AID 2283917; active means hit-call score of the fitted dose curve at least 0.9, where 1 is the maximum; inactive means score below 0.9). The following applies: actives raise or lower the signal. An outline of the steps: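 H295R adrenal cells pre-stimulated 48 h with 10 uM forskolin, then exposed 48 h to chemical in 0.1% DMSO; corticosterone in medium quantified by HPLC-MS/MS, fitted bidirectionally versus DMSO without MTT-based concentration filtering.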

A short description of assay [7]: CEETOX_H295R_DOC_noMTC: CeeTox H295R High-throughput Steroidogenesis Assay for DOC, maximum tolerated concentration (MTC) filtered results only (AID 2283918; active means hit-call score of the fitted dose curve at least 0.9, where 1 is the maximum; inactive means score below 0.9). The following applies: actives raise or lower the signal. An outline of the steps: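 H295R cells prestimulated 48 h with 10 uM forskolin, then exposed 48 h to chemical in 0.1% DMSO. 11-Deoxycorticosterone in medium measured by MTBE extraction and HPLC-MS/MS; bidirectional fit vs DMSO, no MTC filter.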

The nature of assay [8]: CEETOX_H295R_ESTRADIOL_noMTC: CeeTox H295R High-throughput Steroidogenesis Assay for Estradiol, maximum tolerated concentration (MTC) filtered results only (AID 2283919; active means hit-call score of the fitted dose curve at least 0.9, where 1 is the maximum; inactive means score below 0.9). The conditions noted are these: actives raise or lower the signal. In short, it runs like this: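 H295R human adrenal cells pre-stimulated 48 h with 10 uM forskolin, then exposed 48 h to chemical (0.1% DMSO final). Estradiol in medium measured by HPLC-MS/MS after MTBE extraction and dansyl derivatization; bidirectional fit versus DMSO, concentrations not MTT-filtered.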

Assay [9] is described as follows: CEETOX_H295R_PROG_noMTC: CeeTox H295R High-throughput Steroidogenesis Assay for Progesterone (PROG), maximum tolerated concentration (MTC) filtered results only (AID 2283920; active means hit-call score of the fitted dose curve at least 0.9, where 1 is the maximum; inactive means score below 0.9). The conditions noted are these: actives raise or lower the signal. An outline of the steps:
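H295R cells, prestimulated 48 h with 10 uM forskolin, exposed 48 h to chemical in 0.1% DMSO. Medium progesterone quantified by MTBE extraction and HPLC-MS/MS; bidirectional fit versus DMSO, concentrations not MTT-filtered.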

Assay [10] is described as follows: CEETOX_H295R_ESTRONE_noMTC: CeeTox H295R High-throughput Steroidogenesis Assay for Estrone, maximum tolerated concentration (MTC) filtered results only (AID 2283921; active means hit-call score of the fitted dose curve at least 0.9, where 1 is the maximum; inactive means score below 0.9). The following applies: actives raise or lower the signal. In short, it runs like this:
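H295R cells prestimulated 48 h with 10 uM forskolin, then exposed 48 h to chemical in 0.1% DMSO; medium estrone measured by HPLC-MS/MS after MTBE extraction and dansyl derivatization, fitted bidirectionally versus DMSO without MTT-based MTC filtering.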

Assay [11] is described as follows: CPHEA_Stoker_NIS_Cytotoxicity: Cytotoxicity Assessment for CPHEA's Radioactive Iodide Uptake (RAIU) Assay for Sodium/Iodide Symporter (NIS) Inhibition, Stoker and Laws Labs (AID 2283897).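 On AC50: active means loss of ATP signal versus DMSO meaning cytotoxicity.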 In short, it runs like this:
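hNIS-HEK293T-EPA cells, human NIS expressed in HEK293T, treated 2 h with chemicals (0.001–100 uM, 0.5% final DMSO). ATP content read by CellTiter-Glo luminescence; loss of signal analysed relative to DMSO.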

A short description of assay [12]: ATG_M_61_XSP2: Attagene TRANS-FACTORIAL Multi-Species (XSP2) HepG2 Assay for M61 Transcription Factor (Internal Marker) (AID 2283835; active means hit-call score of the fitted dose curve at least 0.9, where 1 is the maximum; inactive means score below 0.9;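 further: active means a rise in signal above the DMSO baseline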). An outline of the steps:
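HepG2 cells transiently transfected with multiple GAL4-UAS reporter units; reporter mRNA measured 24 h after dosing by RT-PCR, fluorescent labelling and capillary electrophoresis. Medium contained 3 nM 6-alpha-fluorotestosterone and 1.5 nM norgestrel; internal marker, DMSO baseline.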

The target of assay [13] is frog Thyroid hormone Receptor alpha (TRa), thra-a (gene 397942) (UniProt P15204). The experiment in a line: ATG_frTRa_XSP2: Attagene TRANS-FACTORIAL Multi-Species (XSP2) HepG2 Assay for frog Thyroid hormone Receptor alpha (TRa) (AID 2283839).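 On AC50: AC50 reflects induction of frog TRa-driven reporter mRNA above DMSO baseline.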 In short, it runs like this:
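HepG2 cells transiently transfected with multiplexed GAL4-UAS reporter units expressing chimeric frog TRα-Gal4; reporter mRNA read 24 h after dosing by RT-PCR, FAM-labelled primer extension, HpaI digest and capillary electrophoresis. Gain of signal fitted versus DMSO.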

Assay [14] addresses human Thyroid hormone Receptor beta (TRb), THRB (gene 7068) (UniProt P10828). The experiment in a line: ATG_hTRb_XSP2: Attagene TRANS-FACTORIAL Multi-Species (XSP2) HepG2 Assay for human Thyroid hormone Receptor beta (TRb) (AID 2283840).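 Further: actives raise reporter mRNA so potency reflects agonist-like gain of signal.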 In short, it runs like this: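 HepG2 cells were transiently transfected with GAL4-UAS multiplexed reporter units expressing chimeric NR-Gal4 proteins, dosed 24 h; reporter mRNA was quantified by RT-PCR, fluorescent labeling, HpaI digestion and capillary electrophoresis, fitted for gain of signal versus DMSO.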

Assay [15] relates to zebrafish Peroxisome Proliferator-activated Receptor gamma (PPARg), gene 557037. The experiment in a line: ATG_zfPPARg_XSP2: Attagene TRANS-FACTORIAL Multi-Species (XSP2) HepG2 Assay for zebrafish Peroxisome Proliferator-activated Receptor gamma (PPARg) (AID 2283833).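 Further: actives increase reporter signal over DMSO so AC50 reflects activation.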 In short, it runs like this: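 HepG2 cells transiently transfected with GAL4-UAS reporter units expressing a zebrafish PPARg–GAL4 chimera; compound exposure 24 h. Reporter mRNA quantified by RT-PCR with fluorescent labelling and capillary electrophoresis; gain of signal fitted relative to DMSO baseline.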

Assay [16] addresses human Thyroid hormone Receptor alpha (TRa), THRA (gene 7067) (UniProt P10827). The experiment in a line: ATG_hTRa_XSP2: Attagene TRANS-FACTORIAL Multi-Species (XSP2) HepG2 Assay for human Thyroid hormone Receptor alpha (TRa) (AID 2283838). In short, it runs like this: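 HepG2 cells were transiently transfected with GAL4-UAS reporter units for chimeric human TRa-Gal4 and dosed for 24 hours, with 3 nM 6-alpha-fluorotestosterone and 1.5 nM norgestrel present. Reporter mRNA was quantified by RT-PCR, FAM labelling and capillary electrophoresis, with gain of signal fitted versus DMSO.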

Another assay has as its target PGR (gene 5241) (UniProt P06401). Description: TOX21_PR_BLA_Followup_Antagonist_ratio: Tox21 HEK293 Progesterone Receptor (PR) Antagonism Beta-lactamase Follow-Up Assay, Ratio (AID 2283934). An outline of the steps:
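HEK293T PR-UAS-bla, 2% CS-FBS; 6 hr plating, then cpd + R5020 (1 nM final), 16 hr 37C/5% CO2. B/G FRET substrate 2 h RT. Ratio ch2/ch1 vs DMSO; CellTiter-Glo viability multiplexed, autofluorescence checked.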

Assay [17] in a line: TOX21_PR_BLA_Followup_Agonist_viability: Viability Assessment in the Tox21 HEK293 Progesterone Receptor (PR) Agonism Beta-lactamase Follow-Up Assay (AID 2283935).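 Further: cells exposed to compound for 16 hr at 37 °C; signal loss means lower viability so actives are cytotoxic.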 In short, it runs like this:
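HEK293T PR-UAS-bla, 3,000 cells/well, 2% CS-FBS; 6 hr pre-incubation; cpd in DMSO, 16 hr 37C; LiveBLAzer 2 hr RT, then CellTiter-Glo 30 min RT, luminescence. Decrease = lost viability.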

In assay [18] the test system is turtle Thyroid Hormone Receptor, alpha (TRa), gene 101949057. The experiment in a line: ATG_trTRa_XSP2: Attagene TRANS-FACTORIAL Multi-Species (XSP1) HepG2 Assay for turtle Thyroid Hormone Receptor, alpha (TRa) (AID 2283834).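 Further: hits raise reporter mRNA over the DMSO baseline so AC50 marks activators.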 An outline of the steps: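 HepG2 cells transiently transfected with multiplexed GAL4-UAS reporter units expressing chimeric NR-Gal4 proteins were dosed for 24 hours. Reporter mRNA was quantified by RT-PCR with 6-FAM labelling and capillary electrophoresis, gain of signal scored against DMSO.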

Sequence of frog Thyroid hormone Receptor alpha (TRa), thra-a (gene 397942) (P15204 whole entry, looked up, the tested form may be a part): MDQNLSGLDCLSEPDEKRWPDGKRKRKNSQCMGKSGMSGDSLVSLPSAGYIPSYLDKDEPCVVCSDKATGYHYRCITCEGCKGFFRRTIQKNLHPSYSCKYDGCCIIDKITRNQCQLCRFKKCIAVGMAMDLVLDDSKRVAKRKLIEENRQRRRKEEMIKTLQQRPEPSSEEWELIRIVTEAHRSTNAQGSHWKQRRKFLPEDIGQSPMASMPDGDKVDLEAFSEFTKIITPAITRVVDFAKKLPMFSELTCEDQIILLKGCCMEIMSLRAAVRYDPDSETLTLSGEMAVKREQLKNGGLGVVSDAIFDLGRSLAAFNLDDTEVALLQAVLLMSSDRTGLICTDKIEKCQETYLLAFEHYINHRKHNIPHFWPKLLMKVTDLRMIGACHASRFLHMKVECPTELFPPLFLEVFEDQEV
Sequence of human Thyroid hormone Receptor beta (TRb), THRB (gene 7068) (P10828 whole entry, looked up, the tested form may be a part): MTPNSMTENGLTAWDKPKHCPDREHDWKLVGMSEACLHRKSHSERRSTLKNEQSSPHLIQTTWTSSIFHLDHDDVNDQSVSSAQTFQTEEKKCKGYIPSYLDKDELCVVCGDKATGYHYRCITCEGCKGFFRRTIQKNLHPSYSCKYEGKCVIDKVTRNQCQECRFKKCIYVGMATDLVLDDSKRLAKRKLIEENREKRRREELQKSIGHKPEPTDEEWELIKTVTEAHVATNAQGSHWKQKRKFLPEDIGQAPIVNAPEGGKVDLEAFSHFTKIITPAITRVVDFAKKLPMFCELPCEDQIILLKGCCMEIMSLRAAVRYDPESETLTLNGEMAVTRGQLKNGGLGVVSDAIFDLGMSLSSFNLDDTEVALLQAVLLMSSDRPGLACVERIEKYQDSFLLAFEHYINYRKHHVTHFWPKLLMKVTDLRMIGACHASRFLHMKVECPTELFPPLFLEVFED
Sequence of human Thyroid hormone Receptor alpha (TRa), THRA (gene 7067) (P10827 whole entry, looked up, the tested form may be a part): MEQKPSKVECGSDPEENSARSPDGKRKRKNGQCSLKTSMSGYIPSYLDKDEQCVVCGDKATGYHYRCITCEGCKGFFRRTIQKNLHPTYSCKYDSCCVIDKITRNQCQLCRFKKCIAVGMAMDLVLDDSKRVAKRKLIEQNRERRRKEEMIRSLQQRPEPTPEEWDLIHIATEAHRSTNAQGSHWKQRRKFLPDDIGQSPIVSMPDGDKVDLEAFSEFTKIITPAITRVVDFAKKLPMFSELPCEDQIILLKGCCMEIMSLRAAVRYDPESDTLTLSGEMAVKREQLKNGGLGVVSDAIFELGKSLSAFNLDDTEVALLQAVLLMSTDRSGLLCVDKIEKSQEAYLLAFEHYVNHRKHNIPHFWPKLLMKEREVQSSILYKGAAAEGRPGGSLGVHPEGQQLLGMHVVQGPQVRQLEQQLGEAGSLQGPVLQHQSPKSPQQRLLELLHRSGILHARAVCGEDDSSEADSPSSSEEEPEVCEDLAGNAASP
Sequence of PGR (gene 5241) (P06401 whole entry, looked up): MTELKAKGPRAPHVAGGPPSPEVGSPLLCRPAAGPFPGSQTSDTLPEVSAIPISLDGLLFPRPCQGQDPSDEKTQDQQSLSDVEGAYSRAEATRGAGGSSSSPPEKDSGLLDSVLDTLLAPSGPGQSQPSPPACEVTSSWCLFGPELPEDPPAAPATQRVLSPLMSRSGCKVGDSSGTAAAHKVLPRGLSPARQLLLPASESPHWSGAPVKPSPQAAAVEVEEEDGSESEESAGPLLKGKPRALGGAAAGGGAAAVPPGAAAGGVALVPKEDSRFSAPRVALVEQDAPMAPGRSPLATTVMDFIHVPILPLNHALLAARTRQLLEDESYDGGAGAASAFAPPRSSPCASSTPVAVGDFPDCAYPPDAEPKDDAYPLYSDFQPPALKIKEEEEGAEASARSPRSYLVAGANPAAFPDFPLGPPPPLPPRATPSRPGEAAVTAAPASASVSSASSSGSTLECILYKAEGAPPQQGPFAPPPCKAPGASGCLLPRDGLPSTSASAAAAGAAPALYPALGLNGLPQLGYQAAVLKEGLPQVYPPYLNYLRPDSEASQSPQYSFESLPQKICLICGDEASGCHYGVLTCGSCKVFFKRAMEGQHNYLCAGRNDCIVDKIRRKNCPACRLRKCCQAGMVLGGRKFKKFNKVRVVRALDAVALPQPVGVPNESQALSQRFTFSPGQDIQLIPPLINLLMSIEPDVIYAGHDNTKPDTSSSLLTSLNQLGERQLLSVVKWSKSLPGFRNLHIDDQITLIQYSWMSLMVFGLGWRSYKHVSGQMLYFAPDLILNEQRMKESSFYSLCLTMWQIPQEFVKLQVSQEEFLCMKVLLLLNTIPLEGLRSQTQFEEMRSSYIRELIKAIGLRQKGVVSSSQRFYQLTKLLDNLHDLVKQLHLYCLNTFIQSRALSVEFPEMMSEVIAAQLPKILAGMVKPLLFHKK

Take `O=C(Nc1ccccc1)Nc1cnns1`: the outcome in assay [1], in [8] and in assay [10] was inactive. Also, the AC50 in assay [2] was 35.2 µM (active); in assay [3], 14.3 µM (active); in assay [4], 37.8 µM (active); in assay [5], 41.7 µM (active); in assay [6], 31.8 µM (active); in assay [7], 25.4 µM (active). The half-maximal activity concentration (AC50) in assay [9] is 34.7 µM (active).

For the compound `C#CCN1C(=O)COc2cc(F)c(N3C(=O)C4=C(CCCC4)C3=O)cc21`, the concentration at half-maximal activity (AC50) in assay [1] and in [11] was 50 µM (active) each time.

Take `O=S1OCC2C(CO1)C1(Cl)C(Cl)=C(Cl)C2(Cl)C1(Cl)Cl` (stereo not drawn): the compound was classed as inactive in [12], in assay [13], in [14] and in [11]. For the same compound, the AC50 in assay [1] is 50 µM (active).

Turning to `CCCN(CCOc1c(Cl)cc(Cl)cc1Cl)C(=O)n1ccnc1`, the outcome in assay [15], in assay [12], in assay [16], in [13], in assay [14] and in [17] was inactive. Further, the AC50 in assay [1] is 76.5 µM (active); in [11], 50 µM (active); with PGR (gene 5241), 32.3 µM (active).

For `CCN(CC)C(=O)SCc1ccc(Cl)cc1`, the AC50 in assay [1] was 50 µM (active). The result in assay [11] was inactive.

As to `Oc1ccc(Cl)cc1Cc1ccccc1`, the result in assay [15], in assay [18], in [12], in assay [16] and in assay [14] was inactive. The half-maximal activity concentration (AC50) in [13] was 10 µM (active); in [1], 50 µM (active) and 11.2 µM (active) and 21.7 µM (active); in assay [11], 24.9 µM (active) and 50 µM (active).

In the case of `CCC(C)(NC(=O)c1cc(Cl)c(C)c(Cl)c1)C(=O)CCl` (stereo not drawn), the AC50 in assay [1] is 31.4 µM (active). Also, the result in assay [11] was inactive.
